The record followed here is PubChem BioAssay AID2061166 (Soto Lab, Mitchell Center for Alzheimers Disease and …, 2025).

Active and inactive are the calls of the source.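 Rule for the calls: active = mean tau seeding fluorescence area under 1% of vehicle, meaning inhibition above a set limit; inactive = the rest.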

The target of the assay is Microtubule-associated protein tau (Homo sapiens) (UniProt P10636). In words: inhibitors of seeded tau aggregation, primary screen, biochemical, seed amplification, ThT fluorescence (AID 2061166). The note with it: Recombinant tau seeded by AD brain, ThT fluorescence AUC; at 100 µM; hits give high values.
Sequence of Microtubule-associated protein tau (Homo sapiens) (P10636 whole entry, looked up): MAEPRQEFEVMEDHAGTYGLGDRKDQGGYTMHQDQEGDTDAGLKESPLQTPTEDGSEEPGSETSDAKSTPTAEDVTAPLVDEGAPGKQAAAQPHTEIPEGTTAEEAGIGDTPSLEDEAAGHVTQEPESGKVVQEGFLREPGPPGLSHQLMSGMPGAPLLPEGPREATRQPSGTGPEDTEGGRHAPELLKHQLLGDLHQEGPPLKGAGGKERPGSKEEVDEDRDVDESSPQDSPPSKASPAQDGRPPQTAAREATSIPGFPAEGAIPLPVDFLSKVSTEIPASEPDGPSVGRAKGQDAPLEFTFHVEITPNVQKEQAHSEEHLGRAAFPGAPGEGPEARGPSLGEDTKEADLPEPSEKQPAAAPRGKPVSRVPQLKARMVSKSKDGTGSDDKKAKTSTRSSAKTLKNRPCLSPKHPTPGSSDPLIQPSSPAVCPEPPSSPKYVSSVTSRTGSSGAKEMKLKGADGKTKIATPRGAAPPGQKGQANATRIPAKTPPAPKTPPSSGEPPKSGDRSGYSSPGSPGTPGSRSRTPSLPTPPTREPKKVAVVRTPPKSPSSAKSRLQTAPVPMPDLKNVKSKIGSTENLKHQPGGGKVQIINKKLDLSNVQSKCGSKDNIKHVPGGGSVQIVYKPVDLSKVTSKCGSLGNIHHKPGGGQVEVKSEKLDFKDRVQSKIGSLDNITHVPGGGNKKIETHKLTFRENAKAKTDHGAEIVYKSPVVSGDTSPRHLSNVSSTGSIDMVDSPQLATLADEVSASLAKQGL
As to `CC1CCC2(C(=O)O)CCC3(C)C(=CCC4C5(C)CC(O)C(O)C(C)(CO)C5C(O)CC43C)C2C1C` (configuration not stated), the inhibition (usually the relative decrease from the control value, in per cent) is 31% (inactive).

As to `CN(C)c1ccc2nc3ccc(=[N+](C)C)cc-3sc2c1`, the inhibition is 100% (active).

On to `CN(C)CCCN1c2ccccc2Sc2ccccc21`, for which the inhibition was 13.2% (inactive).

Consider `Nc1ccccc1NC(=O)c1ccc(CNC(=O)OCc2cccnc2)cc1`, for which the inhibition was -34.7% (inactive).

As for `CC1(C)CCC2(C(=O)O)CCC3(C)C(=CCC4C5(C)CCC(O)C(C)(CO)C5CCC43C)C2C1` (configuration not stated), the inhibition is 65% (inactive).

In the case of `Cc1nc2c([nH]1)CCN(C(=O)c1ccc(NC(=O)c3ccccc3-c3ccccc3)cc1)c1ccccc1-2`, the inhibition is 6.08% (inactive).

`OC(CCN1CCCCC1)(c1ccccc1)C1CCCCC1` (configuration not stated): the inhibition was 21.7% (inactive).

As to `CCN(CC)CCNC(=O)c1c(C)[nH]c(/C=C2\C(=O)Nc3ccc(F)cc32)c1C`, the inhibition is 98.6% (inactive).

For `COc1ccc2[nH]cc(CCNC(C)=O)c2c1`, the inhibition was -15.9% (inactive).

On to `CC(=O)C1CCC2C3CC=C4CC(O)CCC4(C)C3CCC12C` (configuration not stated), for which the inhibition was 41.9% (inactive).

As to `Cc1ccc(C(C)C)cc1O`, the inhibition was 10.5% (inactive).

For `OCCOCCN1CCN(C2=Nc3ccccc3Sc3ccccc32)CC1`, the inhibition is 22.2% (inactive).

Consider `Nc1cccc2c1CN(C1CCC(=O)NC1=O)C2=O` (configuration not stated), for which the inhibition is 42.8% (inactive).

Turning to `Cc1c(N)c(=O)n(-c2ccccc2)n1C`, the inhibition is 0.254% (inactive).

For `CC1(O)Cc2oc3cc(O)c(O)c(C(=O)O)c3c(=O)c2CO1` (configuration not stated), the inhibition is 33.4% (inactive).

On to `CN(C)c1ccc(C=CC=O)cc1`, for which the inhibition was 37.8% (inactive).

In the case of `CC(=O)c1c(O)c(C)c(O)c2c1OC1=CC(=O)C(C(C)=O)C(=O)C12C` (configuration not stated), the inhibition is 21.4% (inactive).

On to `CNC(=O)c1cc(Oc2ccc(NC(=O)Nc3ccc(Cl)c(C(F)(F)F)c3)cc2)ccn1`, for which the inhibition was -11% (inactive).

Consider `CNS(=O)(=O)CCc1ccc2[nH]cc(C3CCN(C)CC3)c2c1`, for which the inhibition was -30.8% (inactive).

In the case of `CCN(CC)CCCC(C)Nc1c2ccc(Cl)cc2nc2ccc(OC)cc12` (configuration not stated), the inhibition is 72.2% (inactive).

On to `CC(C)COc1ccc(CNC(=O)N(Cc2ccc(F)cc2)C2CCN(C)CC2)cc1`, for which the inhibition was -91.6% (inactive).

With `CC12CC3CC(C)(C1)CC(N)(C3)C2`, the inhibition was 10.2% (inactive).

Turning to `O=C(O)c1cc(-c2ccccc2)nc2ccccc12`, the inhibition is 3.74% (inactive).

On to `CC(=O)OCC(=O)C1(O)C(C)CC2C3CCC4=CC(=O)C=CC4(C)C3(F)C(O)CC21C` (configuration not stated), for which the inhibition was 46.2% (inactive).

Turning to `C#CCNC1CCc2ccccc21` (configuration not stated), the inhibition is -62.3% (inactive).

On to `CNCCC(Oc1cccc2ccccc12)c1cccs1` (configuration not stated), for which the inhibition was 48.5% (inactive).

As for `CN=c1ccc2nc3ccc(N)cc3sc-2c1`, the inhibition is 100% (active).

On to `COC(=O)C1=COC(OC2OC(CO)C(O)C(O)C2O)C2C1CC(O)C2C` (configuration not stated), for which the inhibition was -52.1% (inactive).

As for `Cc1ccc(C(=O)c2cc(O)c(O)c([N+](=O)[O-])c2)cc1`, the inhibition is 77.7% (inactive).

Consider `COc1cc(C(C)=O)ccc1OCCCN1CCC(c2noc3cc(F)ccc23)CC1`, for which the inhibition is -61.2% (inactive).

In the case of `Cc1ccc(Nc2c(F)cccc2Cl)c(CC(=O)O)c1`, the inhibition is 11.4% (inactive).

As to `CC1CCC2(OC1)OC1CC3C4CC=C5CC(O)CC(O)C5(C)C4CCC3(C)C1C2C` (configuration not stated), the inhibition was 13.9% (inactive).
